In PubChem BioAssay (NCI):
Compounds without any hit were thinned out: in the full panel of roughly 83,000, 20% have a hit.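 Negative percent growth values reflect cell death: -40 means 40% of the cells present at the start died, and -100 means all died.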 Unmarked numbers belong to inactive results. Activity calls are given as the source filed them. Rule for the calls: active = growth percent below 10; inactive = the rest.

Experiments:
Assay in all cases: NCI-60 one-dose screen, 48 h (100 = growth as untreated, 0 = no growth, -100 = all killed)
T-47D breast = settings: 10 µM unless noted
BT-549 breast = settings: 10 µM unless noted
MDA-MB-435 melanoma = settings: 10 µM unless noted
SW-620 colon = settings: 10 µM unless noted
MCF7 breast = settings: 10 µM unless noted
HCT-116 colon = settings: 10 µM unless noted
HCC-2998 colon = settings: 10 µM
KM12 colon = settings: 10 µM unless noted

`COc1ccc(C(=O)c2cc(OC)c(OC)c(OC)c2)cc1/C=C/C(=O)c1ccc(F)cc1` showed a growth (T-47D breast) of 67.3%, a growth (BT-549 breast) of 81.2% and a growth (MDA-MB-435 melanoma) of 60.5%. The growth (SW-620 colon) was 9.38% (active), the growth (MCF7 breast) was 19.6% and the growth (HCT-116 colon) was 1.33% (active). The growth (HCC-2998 colon) was 97.1% and the growth (KM12 colon) was 39.8%.
In the case of `CC(=O)c1cnc2ccc(-c3cc(Cl)c(O)c(Cl)c3)nc2c1NC1CCC(CN(C)C)CC1` (configuration not stated), the growth (T-47D breast) is reported as -22.9% [2.5 µM] (active), the growth (BT-549 breast) is reported as -44.9% [2.5 µM] (active) and the growth (MDA-MB-435 melanoma) is reported as -37.2% [2.5 µM] (active). The growth (SW-620 colon) was 6.12% [2.5 µM] (active), the growth (MCF7 breast) was -4.22% [2.5 µM] (active) and the growth (HCT-116 colon) was -2.49% [2.5 µM] (active). For the same compound, the growth (KM12 colon) was -2.64% [2.5 µM] (active).
With `CNC(=O)c1cc(COc2nnc(Nc3ccc(Cl)cc3)c3ccoc23)ccn1` the growth (T-47D breast) was 15.2%, the growth (BT-549 breast) was 29.8% and the growth (MDA-MB-435 melanoma) was 73.2%. For the same compound, the growth (SW-620 colon) was 108%, the growth (MCF7 breast) was 48.1% and the growth (HCT-116 colon) was 35.5%. The growth (HCC-2998 colon) was 94.3% and the growth (KM12 colon) was 53.8%.
In the case of `C=C1[C@@H](O)C[C@H]2C(C)(C)C[C@H](Cl)C[C@]2(C)[C@H]1C[C@H](O)[C@H]1CC(=O)NC1=O`, the growth (T-47D breast) is reported as -20.3% (active), the growth (BT-549 breast) is reported as -24.1% (active) and the growth (MDA-MB-435 melanoma) is reported as -44.6% (active). The growth (SW-620 colon) was -1.83% (active), the growth (MCF7 breast) was -18.8% (active) and the growth (HCT-116 colon) was -28.8% (active). The growth (HCC-2998 colon) was -44.9% (active) and the growth (KM12 colon) was -18% (active).
`CN1CCN(CC(=O)Nc2ccc(-c3nc4ccccc4s3)cc2)CC1` was tested, and the growth (T-47D breast) was 54.1%, the growth (BT-549 breast) was 80.7% and the growth (MDA-MB-435 melanoma) was 25.4%. It also gave a growth (SW-620 colon) of 102%, a growth (MCF7 breast) of 36.8% and a growth (HCT-116 colon) of 70.9%. It also gave a growth (HCC-2998 colon) of 77.3% and a growth (KM12 colon) of 85.6%.
`Cc1nc(N)sc1-c1ccnc(Nc2ccc(N3CCOCC3)cc2)n1` gave a growth (T-47D breast) of 29.8%, a growth (BT-549 breast) of 17.3% and a growth (MDA-MB-435 melanoma) of 67.2%. It also gave a growth (SW-620 colon) of 41.4%, a growth (MCF7 breast) of 27.2% and a growth (HCT-116 colon) of 26.2%. The growth (HCC-2998 colon) was 77.8% and the growth (KM12 colon) was 23.7%.
For `C[C@@H](N)c1ccc(C(=O)Nc2ccnc3[nH]ccc23)cc1`, the growth (T-47D breast) was 61.9%, the growth (BT-549 breast) was 13.9% and the growth (MDA-MB-435 melanoma) was 80.4%. It also gave a growth (SW-620 colon) of 20.5%, a growth (MCF7 breast) of 42.7% and a growth (HCT-116 colon) of 14.4%. The growth (KM12 colon) was 30.3%.
For `O=C(Cc1ccccc1)Nc1nnc(NC2CCN(c3nnc(NC(=O)Cc4ccccc4)s3)CC2)s1`, the growth (T-47D breast) was 84%, the growth (BT-549 breast) was 82% and the growth (MDA-MB-435 melanoma) was 102%. It also gave a growth (SW-620 colon) of 99.8%, a growth (MCF7 breast) of 87.4% and a growth (HCT-116 colon) of 89.2%. The growth (HCC-2998 colon) was 101% and the growth (KM12 colon) was 59.2%.
With `CCc1nc2cc(/C=C/C(=O)NO)c(F)cc2c(=O)n1CCc1ccccc1` the growth (T-47D breast) was -0.665% (active), the growth (BT-549 breast) was 15.7% and the growth (MDA-MB-435 melanoma) was 18.2%. For the same compound, the growth (SW-620 colon) was 18.4%, the growth (MCF7 breast) was 12.3% and the growth (HCT-116 colon) was 5.15% (active). It also gave a growth (HCC-2998 colon) of 37.3% and a growth (KM12 colon) of 15.5%.
For `CC(C)NC[C@@H](C(=O)N1CCN(c2ncnc3c2[C@H](C)C[C@H]3O)CC1)c1ccc(Cl)cc1`, the growth (T-47D breast) was -9.42% (active), the growth (BT-549 breast) was 25.2% and the growth (MDA-MB-435 melanoma) was 68.2%. It also gave a growth (SW-620 colon) of 71.4%, a growth (MCF7 breast) of 30.9% and a growth (HCT-116 colon) of 61.4%. The growth (KM12 colon) was 18.9%.
With `C1=C\COCc2cc(ccc2OCCN2CCCC2)Nc2nccc(n2)-c2cccc(c2)COC/1` the growth (T-47D breast) was -23.5% (active), the growth (BT-549 breast) was 21.9% and the growth (MDA-MB-435 melanoma) was -54.6% (active). The growth (SW-620 colon) was 3.2% (active), the growth (MCF7 breast) was -25.1% (active) and the growth (HCT-116 colon) was 1.18% (active). The growth (HCC-2998 colon) was -16.4% (active) and the growth (KM12 colon) was -9.97% (active).
Compound `CCOC(=O)c1sc(NC(=O)COc2ccc(/C=C3\Cc4ccc(Cl)cc4C3=O)cc2)nc1C` has a growth (T-47D breast) of 92.9%, a growth (BT-549 breast) of 94.5% and a growth (MDA-MB-435 melanoma) of 105%. It also gave a growth (SW-620 colon) of 123%, a growth (MCF7 breast) of 96.1% and a growth (HCT-116 colon) of 92.9%. The growth (KM12 colon) was 112%.
Work on `CCN(CCN(C)C)C(=O)CNCc1cc(C(N)=O)ccn1` yielded a growth (T-47D breast) of 104%, a growth (BT-549 breast) of 102% and a growth (MDA-MB-435 melanoma) of 110%. The growth (SW-620 colon) was 109%, the growth (MCF7 breast) was 96.1% and the growth (HCT-116 colon) was 94.4%. The growth (HCC-2998 colon) was 94.2% and the growth (KM12 colon) was 101%.
`N#CCNC(=O)c1ccc(-c2ccnc(Nc3ccc(N4CCOCC4)cc3)n2)cc1` showed a growth (T-47D breast) of 63.5%, a growth (BT-549 breast) of 10.8% and a growth (MDA-MB-435 melanoma) of 42.5%. The growth (SW-620 colon) was 24%, the growth (MCF7 breast) was 15.6% and the growth (HCT-116 colon) was -4.58% (active). For the same compound, the growth (HCC-2998 colon) was 30.8% and the growth (KM12 colon) was 16.9%.
In the case of `CNC(=O)c1c(C)oc2cc(Oc3ncnc4cc(OC)c(OC)cc34)ccc12`, the growth (T-47D breast) is reported as 94%, the growth (BT-549 breast) is reported as 73.6% and the growth (MDA-MB-435 melanoma) is reported as 114%. The growth (SW-620 colon) was 104%, the growth (MCF7 breast) was 97.6% and the growth (HCT-116 colon) was 93.7%. For the same compound, the growth (KM12 colon) was 102%.
`COc1cc(C2CC(c3ccc(Cl)cc3)=NN2c2ccc(Cl)cc2)cc(OC)c1OC` (configuration not stated) showed a growth (T-47D breast) of 86.1%, a growth (BT-549 breast) of 95.6% and a growth (MDA-MB-435 melanoma) of 93.3%. It also gave a growth (SW-620 colon) of 96.6%, a growth (MCF7 breast) of 89.5% and a growth (HCT-116 colon) of 93.6%. It also gave a growth (KM12 colon) of 96.5%.
